# Data reported in the supplement of paper PMC3724861.
# Shown is part of a subset that was picked to be rich in hits. No count for the full screen is at hand. Unmarked numbers belong to inactive results.
# System: T1, Caupolican (Caup) homeodomain DNA-binding domain
# T1 sequence: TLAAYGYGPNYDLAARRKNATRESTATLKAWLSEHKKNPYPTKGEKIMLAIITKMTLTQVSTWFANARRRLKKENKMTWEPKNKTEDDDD
# Experiment: PBM E-score (8-mer, recovered from the published 9-mer minima) (E-score (dimensionless, -0.5 to 0.5)); Drosophila protein; higher = stronger relative binding preference, active = 0.31 or more
# Outline: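 Caup's homeodomain DNA-binding domain (residues 214-303) was produced by in vitro transcription and translation and applied at 100 nM to custom-designed protein binding microarrays. Each value is an enrichment score giving relative binding preference for a short DNA word; higher means stronger. Published 9-mer scores were the minimum of their two constituent 8-mer scores, and the 8-mer values were recovered from those minima. A cutoff of 0.31 marks candidate binding sequences.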
row,Sequence,PBM E-score
1,CCTCCAAG,-0.0978
2,CTCGTGAC,-0.0131
3,AGGTAACA,0.327 (active)
4,ACAACAAA,0.323 (active)
5,GTATGATA,0.242
6,ACCATAAT,0.119
7,GAGCTCAA,-0.094
8,TCATGACA,0.313 (active)
9,GTTATGTA,0.276
10,ACTACACC,0.281
11,ATCATGTC,≥ 0.42 (active)
12,AAATACAC,0.312 (active)
13,GATTGTAA,0.205
14,GAGCAGAC,-0.0808
15,CGGTTGTC,0.185
16,ACGCAATG,0.0404
17,GTACACAC,0.331 (active)
18,AGTGAAAC,0.108
19,ACAACACG,0.387 (active)
20,ACCTACCT,-0.066
21,TAACTAAA,0.109
22,CTGTGAAG,-0.0616
23,ATGTGTTA,≥ 0.323 (active)
24,AAACATAT,0.325 (active)
25,AATGAACA,0.317 (active)
26,ATCGTTCG,0.0642

row,Sequence,PBM E-score
1,ACCTGTAG,0.0685
2,ACGGGTAC,0.103
3,ATAGGCCC,-0.176
4,TGCGCCCA,-0.134
5,ATAAGTAT,0.0762
6,ATTTTCCC,-0.00887
7,ACGTCGAG,-0.0187
8,ACTGTACC,0.107
9,CACAACAA,0.29
10,CTACACAA,0.288
11,ACACGATC,0.254
12,CAGTGTAC,0.207
13,CACACGAC,0.0592
14,ATTACATC,0.374 (active)
15,ACATCATC,0.251
16,ATAGTACA,0.343 (active)
17,CAGCCCGA,-0.199
18,GTAGACAA,0.313 (active)
19,GGATCCCA,-0.0305
20,AGGAACAG,0.0859
21,CATCCCGC,-0.146
22,TCCATACA,0.139
23,CCCGTCGG,-0.289
24,AAGTGTAC,0.304
25,AGCATGGA,0.0568
26,GCCTGGCC,-0.292

row,Sequence,PBM E-score
1,CAATGACC,0.065
2,GGAACATA,0.271
3,CGTGTAAC,0.321 (active)
4,GATATGGC,-0.0691
5,GCACAACA,0.211
6,AAGTTACA,0.261
7,GCGTTACA,0.198
8,TGTACAAA,0.384 (active)
9,TCCTCTCA,-0.0753
10,CAAGCTGA,0.031
11,CCATCAGA,-0.105
12,CCATGTTC,0.368 (active)
13,CAAAACGG,0.016
14,TCTATCCA,-0.0275
15,AAGGGGTG,-0.101
16,CATATACA,0.298
17,CTCGTGTC,0.26
18,GATCGGAA,0.052
19,CGCTTGAA,0.0019
20,CCTCCACA,-0.164
21,ATATTACC,0.186
22,ATACATAT,0.344 (active)
23,CCTTGTAC,0.399 (active)
24,AATCGAGC,0.0234
25,ATGTAGGC,0.12
26,CTAGTACC,0.201

row,Sequence,PBM E-score
1,GGTGTCAA,0.197
2,AGCGTACC,-0.17
3,CGGTCATA,-0.0654
4,CTAGACAA,0.0936
5,GCAGGTTA,-0.0457
6,TACATGCA,0.371 (active)
7,CTACAAAA,0.123
8,CTGTAAAA,0.121
9,AGGAGGAG,-0.188
10,AACATGCA,0.392 (active)
11,CGTGTCAG,0.276
12,ACCTGTTA,0.222
13,GTTCCCAA,-0.045
14,ACCATGCC,-0.0174
15,ATACAACC,0.258
16,TACATGAA,0.383 (active)
17,GACATCAA,0.296
18,ACTGCGAA,-0.0547
19,ACCTACCC,-0.14
20,AGTCGTCC,-0.0214
21,ACCTTCGT,-0.0522
22,CAGGGGTA,-0.133
23,AACATATA,0.323 (active)
24,CCTTGTCC,0.171
25,ATGTACGA,0.395 (active)
26,ACGTATCG,0.15

row,Sequence,PBM E-score
1,AGAACATC,0.235
2,CAATGTTC,0.218
3,CCACAGGA,-0.0146
4,AAGGTACC,-0.127
5,AAAACTCC,-0.138
6,CACACGAA,0.0926
7,GTGTATTA,0.297
8,AGAACAGG,0.139
9,GATTGTCA,0.13
10,ACTTCGAT,0.0903
11,ATGTAGTC,0.331 (active)
12,GCCATGCC,-0.149
13,GGCTAGGA,-0.114
14,ACAACAAC,0.36 (active)
15,CTCTTGTA,0.299
16,ATGTGTAC,0.348 (active)
17,ACAATCCG,0.117
18,GTCCCTAA,-0.0722
19,CTATGTCA,0.307
20,GTTAAGGA,0.00704
21,ATACACGA,0.33 (active)
22,ACAAATGG,0.193
23,GATGTTAA,0.28
24,GGTTGTCA,0.331 (active)
25,GTTGTTGA,0.321 (active)
26,AGACGGAC,-0.0361

row,Sequence,PBM E-score
1,TCTGTTCA,0.0822
2,ATTAGTGC,0.105
3,CCCCTTCG,-0.25
4,CACGTAAG,0.0839
5,GGTTGTTA,0.324 (active)
6,GATACAGA,0.164
7,CTCGTCAA,0.0256
8,CGCATGGA,-0.0924
9,AACATACC,0.303
10,AGCGCAAG,-0.181
11,AAATGTAT,0.241
12,CATCTAGG,-0.0637
13,AATGTATA,0.271
14,GAATACAC,0.25
15,AGAAAGCA,0.0369
16,GACATTTA,0.177
17,AGCCCTCA,-0.12
18,TCGTGAAA,0.00205
19,AGCAACGA,0.0654
20,AGCGAGCG,-0.0955
21,AAAGTGGT,0.0391
22,AAACTACT,0.236
23,ATCGTACA,0.349 (active)
24,AGAGCAAG,0.0346
25,GCCTTGAA,-0.119
26,AAACATTT,0.252

row,Sequence,PBM E-score
1,CAGTACAC,0.288
2,ACCCGCAT,0.00073
3,GTGTCAGA,0.245
4,CGACGATC,0.00125
5,ATGTTTGG,0.229
6,CGAATAGA,0.0132
7,AGTAAGAC,0.0795
8,CTTGAACC,0.00592
9,AGTGTTTA,0.176
10,GAGTGTAA,0.11
11,CTGGCCAG,-0.181
12,ATGTTTTC,0.33 (active)
13,AGTAACAC,0.24
14,AGGAAGAA,-0.0327
15,GAGGTTGC,-0.184
16,AATTACGT,0.122
17,AAACATAG,0.267
18,GTGTAAAC,0.293
19,TACACGGA,0.375 (active)
20,AGATACGC,-0.121
21,CGATGTCA,0.311 (active)
22,ATGTTCGA,0.34 (active)
23,ACGTTCGG,-0.177
24,ACTTGTAA,0.403 (active)
25,ACGTGGCG,-0.111
26,AGCACATG,0.164

row,Sequence,PBM E-score
1,CCAATGGA,-0.156
2,CGTCCGGC,-0.219
3,CTTGTTAC,0.365 (active)
4,TATTGTAA,0.275
5,ACGTGTCT,0.244
6,CAACTACA,0.287
7,AATGTTAC,0.277
8,CTAAATAA,0.181
9,CATGTCTC,0.314 (active)
10,ATTGGGCG,-0.135
11,ACCATGTC,0.408 (active)
12,CCTCTACG,-0.0999
13,CTTGTCCC,0.186
14,AGCGACAA,0.228
15,GTACACAA,0.338 (active)
16,AATCCCTA,0.0149
17,GGATGTGA,0.081
18,ATCTGTGC,0.0661
19,AGTGGCCG,-0.226
20,AGTAACGA,0.107
21,GACATGCA,0.394 (active)
22,ACGTTACG,0.0614
23,ATTTGGAC,0.134
24,AGCAACAC,0.186
25,CTGTACAC,0.284
26,CGTGTAGC,0.276

row,Sequence,PBM E-score
1,GACAAGTA,0.355 (active)
2,GATAACAA,0.32 (active)
3,ACCATGGT,0.127
4,GGTAACAA,0.316 (active)
5,CTACAACC,0.281
6,GCAACGCC,-0.0458
7,ATGTATGA,0.352 (active)
8,AAGGCTCA,-0.107
9,CTGTTACC,0.142
10,AACTGTAA,0.197
11,CATACACG,0.325 (active)
12,GATCTGGC,-0.0642
13,AAATAACT,0.19
14,AGTTCAAC,0.0449
15,AATTGTAA,0.209
16,CATACTGC,-0.0312
17,CATTAACA,0.234
18,AACGAACA,0.305
19,CTGATGTC,0.212
20,GCTCGTGA,-0.064
21,TCCACACA,0.0566
